Only some compounds are listed: those with a hit (about 6.3% of all), similar ones and a draw of the others.
Spn DPM-DC inh = S. pneumoniae DPM-DC inhibitors, primary screen, biochemical, PK/LDH-coupled NADH fluorescence | calls only at 10 µM | diphosphomevalonate decarboxylase (Streptococcus pneumoniae D39) | purified DPM-DC | 0.49% of 65,000 active;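 active = the 320 compounds with the highest percent inhibition in the single-dose primary screen, excluding strongly autofluorescent ones, cut at about 32% in these data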;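 note: kinetic rate of NADH fluorescence loss reporting ADP formed by the decarboxylase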
A340 absorber = compound light absorbance at 340 nm, profiling panel, artefact control, biochemical, MLSMR library, data from PS, PMK, MK assays | compound absorbance at 340 nm, fold over control | fold change at 10 µM | 65,000 tested, under 10 active;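 active = at 10 µM dose, initial 340 nm absorbance at least 2 fold that of control wells; inactive = change under 2 fold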;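 note: initial absorbance extrapolated from kinetic A340 decline of NADH oxidation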
Spn MK inh = S. pneumoniae MK inhibitors, primary screen, biochemical, PK/LDH-coupled NADH absorbance. mevalonate kinase [Streptococcus pneumoniae D39]. inhibition, % at 10 µM. 0.48% of 65,000 active. purified MK, PK/LDH-coupled NADH absorbance 340 nm;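 active = ranked among the strongest by inhibition in the single 10 µM screen, a fixed top-ranked set picked for dose follow-up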
NADH enzymes = inhibitors of PK/LDH coupling enzymes, profiling panel, artefact control, biochemical, MLSMR library; coupled PK/LDH NADH assays, four targets; 0.02% of 65,000 active; IC50, µM (series often up to 10 µM), for the others: at the top dose inhibition; AID 774, 2007;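 active = single-dose screening hits from any of four coupled enzyme assays that gave an IC50 when retested across doses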;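 note: the DPM-DC format reads NADH fluorescence rather than 340 nm absorbance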
Spn PMK inh = S. pneumoniae PMK inhibitors, primary screen, biochemical, mevalonate pathway, pilot trial included; 0.49% of 65,000 active; purified PMK, PK/LDH-coupled NADH absorbance 340 nm; inhibition, % at 10 µM; phosphomevalonate kinase (Streptococcus pneumoniae D39);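 active = top-ranked compounds by inhibition in the single 10 µM screen, taking a fixed number of the strongest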;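 note: 0% = full reaction with DMSO carrier and 100% = background rate without enzyme reaction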
Autofluor 339 = intrinsic fluorescence of library compounds, ex339/em460 – biochemical, MLSMR library, data from DPM-DC assay, artefact control, profiling panel; compound autofluorescence, ex339/em460 nm, NADH buffer; hits give high values; 1 = no-compound wells, NADH background; fluorescence fold increase at 10 µM; 5.5% of 65,000 active; AID 709, 2007;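 active = at 10 µM, mean starting fluorescence two-fold or more over control wells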;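 note: signal is the first read of a kinetic run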
Numbers without * were called inactive; i = inactive; nt = no result given; + = active, no number.

SMILES | Spn DPM-DC inh | A340 absorber | Spn MK inh | NADH enzymes | Spn PMK inh | Autofluor 339
Brc1ccc(OCCOCCN2CCOCC2)cc1 | i | 1 | 2 | 4% | 9 | 1.1
Cc1ccc2cc(C#N)c(NCc3ccco3)nc2c1 | nt | 1 | 9 | 10% | 11 | 3.8*
Cc1ccc2oc(=O)cc(CN3CCOCC3)c2c1 | i | 1 | 5 | 6% | 13 | 1.1
COC(=O)Cc1c(C)c2ccc(OCC(C)=O)c(C)c2oc1=O | nt | 1.1 | 6 | 7% | 8 | 3.8*
CCOC(=O)c1nnn(CC(=O)Nc2ccccc2OC)c1C(=O)OCC | i | 1 | 0 | 6% | 19 | 1.1
CCOC(=O)c1[nH]c2cc3c(cc2c1NC(=O)CN1CCC(C)CC1)OCO3 | nt | 1.1 | 9 | 5% | 0 | 2.3*
CCCC(=O)Nc1nn(CCC)c2nc3ccccc3cc12 | i | 1 | 0 | 1% | 2 | 1.3
Cc1nc(NCCCn2ccnc2)c2ccccc2n1 | i | 1 | 6 | 7% | 15 | 1
CCOC(=O)CNC(=O)CSc1nnc(-c2ccccc2OC)n1CC | i | 1.1 | 0 | 0% | 0 | 1.2
CCOc1nc(-c2ccccc2)ccc1-c1noc(-c2ccncc2)n1 | nt | 1 | 0 | 8% | 15 | 3.3*
CC1=CC(c2ccccc2)n2nc(NS(=O)(=O)c3ccc(C)cc3)nc2N1 (stereo not given) | nt | 1.1 | 7 | 8% | 9 | 2.2*
COCCNc1oc(-c2ccc(Cl)cc2)nc1C#N | nt | 1.1 | 0 | 5% | 10 | 2.4*
CCCCN(Cc1cc2cc(OC)ccc2[nH]c1=O)C(=O)c1ccccn1 | nt | 1 | 10 | 3% | 9 | 2.5*
CCOC(=O)c1cccc(NC(=O)c2cnccn2)c1 | i | 1 | 10 | 7% | 10 | 1
CCC(C)(C)n1nnnc1C(c1cc2cc3c(cc2[nH]c1=O)OCO3)N1CCN(C)CC1 (stereo not given) | nt | 1.1 | 1 | 11% | 20 | 3.8*
COc1ccc(C)cc1NC(=O)c1cnc2scc(C)n2c1=O | nt | 1.1 | 0 | 5% | 9 | 2.1*
COc1ccc(-c2nnc3sc(-c4ccco4)nn23)cc1OC | i | 1 | 8 | 6% | 10 | 1.1
CSc1nc2[nH]c3c(c2c2nnnn12)CCCC3 | nt | 1.1 | 0 | 4% | 8 | 2.3*
COC(=O)c1cc(OC)c(OC)c(OC)c1NC(=O)c1ccc(S(=O)(=O)N(C)C)cc1 | i | 1.1 | 9 | 4% | 2 | 1.1
COc1ccccc1-c1nc(C(N)=O)c2[nH]c(=O)n(-c3cccc(C)c3)c2n1 | + | 1 | 3 | 23% | 12 | 3.9*
CCOC(=O)C1=C(C)NC2=C(C(=O)CCC2)C1c1ccsc1 (stereo not given) | i | 1.1 | 7 | 10% | 3 | 2.5*
CC(C)C(=O)Nc1cc2c(cc1C(=O)c1ccccc1)OCCO2 | i | 0.99 | 8 | 4% | 3 | 1.1
CCOc1ccc2[nH]c(=O)c(CN(C(=O)N3CCOCC3)C3CC3)cc2c1 | nt | 1.1 | 0 | 7% | 14 | 3.8*
COCCn1nnnc1CN(Cc1cc2cc(OC)c(OC)cc2[nH]c1=O)C1CCCC1 | i | 1.2 | 1 | 8% | 8 | 2.7*
O=C1Nc2ccc(S(=O)(=O)N3CCCCCC3)c3cccc1c23 | nt | 1.1 | 4 | 8% | 11 | 2.1*
SMILES | Spn DPM-DC inh | A340 absorber | Spn MK inh | NADH enzymes | Spn PMK inh | Autofluor 339
COc1cc2[nH]c3c(N4CCN(c5ccc(Cl)cc5)CC4)ncnc3c2cc1OC | i | 1.1 | 1 | 3% | 9 | 2.4*
COc1ccc(S(=O)(=O)N(CC(=O)N2CCCC2)Cc2ccccc2)cc1 | i | 1.1 | 0 | 0% | 0 | 1.1
O=C(CN1C(=O)C2C3C=CC(C3)C2C1=O)Nc1ccc2nccnc2c1 (stereo not given) | nt | 1.1 | 9 | 10% | 10 | 2.1*
CCOc1cc(C#N)c(NC(=O)CSc2nnnn2-c2ccc(OC)cc2)cc1OCC | i | 1 | 7 | 5% | 9 | 1.1
COc1ccc(CNc2nc3nc(C)c(Cl)c(C)n3n2)cc1OC | i | 1 | 7 | 4% | 7 | 1.1
O=C1CCCC2=C1C1(CCCC1)N=C(Nc1nc3ccccc3s1)N2 | i | 1 | 3 | 6% | 3 | 2*
CCOC(=O)N1CCN(c2nc(-c3cccc(OC)c3)cc(C(F)(F)F)n2)CC1 | i | 0.99 | 11 | 4% | 1 | 1.3
CC(=O)NC(C)C(=O)OCC(=O)Nc1ccc(Br)cc1 (stereo not given) | i | 1.1 | 1 | 1% | 8 | 1
O=S(=O)(c1ccc2c(c1)C(=NO)c1cc(S(=O)(=O)N3CCCCC3)ccc1-2)N1CCCCC1 | i | 1 | 9 | 6% | 8 | 2*
Nc1ccc(CCS(N)(=O)=O)cc1 | i | 1 | 0 | 4% | 12 | 1.1
COC(=O)c1[nH]c2ccc(C)cc2c1NC(=O)CN1CCN(C(=O)c2ccccc2)CC1 | nt | 1 | 9 | 4% | 6 | 2.9*
CCOc1ccc2nc(-c3ccccc3)[nH]c2c1 | nt | 0.99 | 10 | 7% | 4 | 4*
CCOC(=O)C1=C(C)NC2=C(C(=O)C(C(=O)OCC)C(c3ccco3)C2)C1c1ccccn1 (stereo not given) | nt | 1.1 | 6 | 7% | 8 | 3.6*
Cc1ccc(-c2nc3cc(NC(=O)C(C)C)ccc3o2)cc1 | nt | 1.1 | 5 | 2% | 1 | 2.5*
N#Cc1nc(-c2ccco2)oc1NCc1ccco1 | nt | 1 | 12 | 5% | 13 | 2.4*
COc1cc(NC(=O)c2ccco2)c(OC)cc1NC(=O)c1cc(OC)c(OC)c(OC)c1 | i | 1.1 | 5 | 5% | 3 | 1.1
Cc1ccc(S(=O)(=O)Nc2nc3ccccc3nc2NCc2ccco2)cc1C | i | 1.1 | 6 | 10% | 11 | 2.1*
CCOC(=O)C1CCCN(C(=O)c2cnn3c(C(F)F)cc(-c4ccc(C)cc4)nc23)C1 (stereo not given) | i | 1.1 | 6 | 8% | 4 | 2.3*
CC(C)(C)C1CCc2[nH]c3ccccc3c(=O)c2C1 (stereo not given) | i | 1.1 | 0 | 0% | 0 | 1.2
CC1(C)Cc2nc(N3CCOCC3)c(C#N)cc2CO1 | nt | 1.1 | 15 | 14% | 12 | 3.7*
NC(=O)c1nsc(C(=O)N(CC(=O)NCc2ccc3c(c2)OCO3)C2CCCCC2)c1N | i | 1.1 | 6 | 6% | 7 | 2.9*
CC(C)c1nc(=S)n(-c2ccccc2)[nH]1 | i | 1 | 44* | 19% | 14 | 1.1
c1ccc(N=P(N2CCOCC2)(N2CCOCC2)N2CCOCC2)cc1 | i | 0.99 | 5 | 5% | 9 | 1.1
c1cnc2c(SCc3ccc(-c4nnco4)cc3)cccc2c1 | nt | 1 | 0 | 3% | 6 | 3.3*
COc1ccc(-c2nc(C#N)c(N3CCN(c4ccccc4)CC3)o2)cc1 | i | 0.99 | 10 | 6% | 6 | 1.4
CCC(C)(C)n1nnnc1C(c1cc2cc(C)cc(C)c2[nH]c1=O)N1CCCC1 (stereo not given) | i | 1.1 | 6 | 5% | 0 | 1.7
